Screening data (PubChem BioAssay)
Shown are actives, neighbours in structure and some others; about 9.4% of the full set was active somewhere.
Pf growth 96h: Primary qHTS for delayed death inhibitors of the malarial parasite plastid, 96 hour incubation | P. falciparum luciferase reporter growth, 96 h | Potency, µM (doses to about 28.7 µM), usual class: inhibitors | actives 6.9% (n = 320,000) | AID 504834, 2011
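96 h incubation, 37 C, 5% CO2, of luciferase-reporter P. falciparum-infected RBCs (2% hematocrit, 0.05% parasitemia final) with test compounds; endpoint luminescence.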
Pf growth 48h: Primary qHTS for delayed death inhibitors of the malarial parasite plastid, 48 hour incubation; P. falciparum luciferase growth in erythrocytes, 48 h; Potency, µM (series often up to 28.7 µM), usual class: inhibitors; actives 5.9% (n = 310,000); AID 504832, 2011
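Parasite viability was followed by luminescence of a genomically integrated firefly luciferase. Cultures held 0.1% parasitemia at 2% hematocrit (final), incubated under 5% CO2 at 37 C.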
SARS PLP yeast: qHTS of Yeast-based Assay for SARS-CoV PLP. S. cerevisiae expressing SARS-CoV PLpro, growth rescue. Potency, µM (series often up to 32.9 µM), hits mostly activators. actives 0.19% (n = 330,000); calls by dose curve; also: nearly all actives have a fitted effect of over 55% in size
AMA1-RON2 inh: qHTS for Inhibitors of AMA1-RON; Towards Development of Antimalarial Drug Lead: Primary Screen; AlphaScreen AMA1-biotinylated RON2 peptide binding; Potency, µM (doses to about 58.2 µM), most hits filed as inhibitors; Plasmodium falciparum AMA1 (3D7) - RON2 peptide interaction; actives 0.2% (n = 360,000); also: nearly all actives have a fitted effect of over 45% in size
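AMA1 (3D7) with his tag at 25 nM final met compounds first, then biotinylated RON2 peptide at 25 nM; detection used donor plus acceptor beads, 10 µg/mL apiece, read by AlphaScreen after 30 min at room temperature.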
Each line names hits and unclear results; the compound was inactive in the other large screens. Unless noted, calls follow the shape of the dose curve; as a rule, active = well fitted curve in the direction sought with a large enough effect; inconclusive = small, poorly fitted or top-dose-only effect, or another doubt; inactive = no such curve, though single readings can be large; an effect the other way counts as inactive or inconclusive.

CN(C)C(=O)c1cc([N+](=O)[O-])ccc1O	Pf growth 48h inconclusive
COc1ccc(/C=N/NC(=O)c2nn(-c3ccc(Cl)cc3)c(=O)c3c(N)scc23)cc1	Pf growth 96h 8.3µM (no result: Pf growth 48h)
Cn1c(C(=O)N2CCC(C(=O)N3CCN(Cc4ccc5c(c4)OCO5)CC3)CC2)cc2sccc21	Pf growth 96h 10.4µM, Pf growth 48h inconclusive
COc1ccc(CCNC(=O)C(C)n2nc(C)c3c(C)n(-c4ccc(C)cc4)nc3c2=O)c(OC)c1 (centres undefined)	Pf growth 96h 3.3µM, Pf growth 48h 13µM
COCCCNCCC(CCC(C)C)c1ccc2c(c1)OCO2 (centres undefined)	Pf growth 96h inconclusive, Pf growth 48h inconclusive
COc1ccc(-n2nc(C(=O)NCC(=O)Nc3ccc(F)cc3)c3ccccc3c2=O)cc1	Pf growth 48h 12µM
Cc1ccccc1C(=O)Nc1ccnn1C1CCN(CC2CC=CCC2)CC1 (centres undefined)	Pf growth 96h 15µM
Cc1ccccc1NC(c1cccc(Cl)c1)c1nnnn1C1CCCCC1 (centres undefined)	Pf growth 48h inconclusive
N#CCC(=O)Nc1ccc(C(=O)OCC(=O)NCCCc2ccccc2)cc1	Pf growth 96h 1.2µM
O=C(CCl)N1N=C(c2ccco2)CC1c1cccs1 (centres undefined)	Pf growth 96h inconclusive, Pf growth 48h 12µM
C=CCSc1nnc2c(n1)[nH]c1c(C)cccc12	Pf growth 96h 12µM (no result: Pf growth 48h)
O=C(Nc1nnc(-c2ccco2)o1)c1ccc([N+](=O)[O-])s1	Pf growth 96h 11.7µM
O=C(NCCOc1ccccc1Cl)c1ncn[nH]1	none
COc1ccc(C(=O)NCCNC(C)=O)cc1S(=O)(=O)NCc1ccc(Cl)cc1	none
O=C(CSc1nc2ccc(Nc3nc(N4CCOCC4)nc(N4CCOCC4)n3)cc2s1)N1CCOCC1	none
COc1ccc(CCNC(=O)CNC(=O)c2nn(-c3ccc(OC)c(OC)c3)c(=O)c3ccccc23)cc1OC	Pf growth 48h 9.3µM
CC(C)(C)C(O)C(Oc1ccc(Cl)cc1)n1cncn1 (centres undefined)	Pf growth 48h inconclusive
O=C(CCc1ccc(O)cc1)c1c(O)cc(O)cc1O	Pf growth 96h inconclusive, Pf growth 48h inconclusive
O=C(/C=C/c1ccc(F)cc1)Nc1ccc(S(=O)(=O)N2CCOCC2)cc1	Pf growth 96h inconclusive, Pf growth 48h 10µM
CSc1ccccc1NC(=O)Cn1nc([N+](=O)[O-])cc1C	Pf growth 96h 0.19µM
CC(=O)c1cccc(NC(=O)c2ccc(N(C)S(=O)(=O)c3ccc(C)cc3)cc2)c1	Pf growth 96h 8.3µM, Pf growth 48h inconclusive
Cc1cc(C)c(S(=O)(=O)Cc2ccc(Cl)cc2)c(=O)[nH]1	Pf growth 48h 10µM
O=C(CCl)Nc1ccc(-c2ccccc2)cc1	Pf growth 96h 13µM, Pf growth 48h inconclusive
Cc1ccc(OCCNC(=O)c2ccc(C)cc2)cc1	Pf growth 96h inconclusive
OCC[n+]1ccc(/C=C/c2c[nH]c3ccccc23)cc1	Pf growth 96h inconclusive, Pf growth 48h 0.59µM
Cc1ccc(N(CC(=O)NC(C)(C)C)C(=O)CNC(=O)c2cccs2)cc1	Pf growth 48h 7.4µM
O=C(CNC(=O)c1ccco1)Nc1ccc(N2CCCCCC2)cc1	none
CN(Cc1ccc(Cl)cc1)C(=O)c1cc(S(=O)(=O)N2CCOCC2)ccc1N1CCCC1	Pf growth 96h inconclusive, Pf growth 48h inconclusive
Clc1ccc(NNc2ccnc3cc(Cl)ccc23)cc1	Pf growth 96h 1.7µM, Pf growth 48h 1.7µM, AMA1-RON2 inh inconclusive
COc1cccc(NC(=O)CN(C)C(C)C(=O)Nc2ccc(S(=O)(=O)N3CCOCC3)cc2)c1 (centres undefined)	Pf growth 96h 4.7µM, Pf growth 48h 5.2µM
COc1ccc(C2C(C(C)=O)=C(O)C(=O)N2CCO)c(OC)c1 (centres undefined)	Pf growth 96h 12µM
Cn1nc(C(=O)Nc2nc(-c3ccccn3)cs2)c2ccccc2c1=O	Pf growth 96h 3.3µM, Pf growth 48h 4.1µM
CCN(CC)CCNC(=O)c1ccc(NC(C)=O)cc1	none
CC(C)NC(=O)c1cc(-c2cccs2)on1	none (no result: Pf growth 96h)
CCNC(=O)N1c2ccc(OCC)cc2C(C)=CC1(C)C	SARS PLP yeast inconclusive, AMA1-RON2 inh inconclusive (no result: Pf growth 96h)
COc1ccc(N2CCN(C(=O)c3cc(-c4cc(OC)ccc4OC)nc4ccccc34)CC2)cc1	Pf growth 48h inconclusive, AMA1-RON2 inh 5µM
O=C(O)c1ccc(COc2ccc(CO)cc2Cl)cc1	none
Cc1cccc(NC(=S)N(CCCN2CCOCC2)C(C)c2cc3ccccc3o2)c1 (centres undefined)	Pf growth 48h inconclusive
O=C(c1cc2sccc2n1Cc1ccccc1)N1CCc2ccccc21	Pf growth 96h inconclusive, Pf growth 48h inconclusive
CCCn1nc(C(=O)Nc2nnc(C3CC3)s2)c2ccccc2c1=O	Pf growth 96h inconclusive
CC(=O)Nc1ccc(C(=O)OCC(=O)NCc2cccs2)cc1	none
CSc1nnc(-c2cnccn2)n1CCCN1CCCC1=O	Pf growth 96h 7.4µM
COc1ccc(CC(=O)Nc2c3c(nn2-c2cccc(C)c2C)CS(=O)C3)cc1 (centres undefined)	Pf growth 96h inconclusive
Cc1ccc(NC2CCCN(C(=O)C3CCCCC3)C2)cc1C (centres undefined)	Pf growth 48h inconclusive
CC1=C(C(=O)Nc2ccccc2)C(c2ccco2)C(C#N)=C(SCc2ccccc2)N1 (centres undefined)	Pf growth 48h 8.3µM (no result: Pf growth 96h, AMA1-RON2 inh)
O=c1cc(-c2ccccc2)cc(-c2ccccc2)n1O	Pf growth 96h inconclusive, Pf growth 48h 13µM
COc1ccc(S(=O)(=O)N2CCCCC2)cc1NC(=O)CCCOc1ccc(C)cc1	Pf growth 96h inconclusive, Pf growth 48h 10µM
O=C1c2ccccc2OC2(C=Cc3ccccc3O2)N1Cc1ccccc1 (centres undefined)	Pf growth 96h 4.15µM (no result: Pf growth 48h)
CCN(CC(=O)NCCc1ccc(Cl)cc1)Cc1nc2ccccc2c(=O)[nH]1	Pf growth 96h inconclusive, Pf growth 48h inconclusive
COc1cccc(/C=N/Nc2cc(N3CCOCC3)ncn2)c1O	Pf growth 48h 0.93µM
CC1=CC(C)C(/C=N/n2cnnc2)C(C)C1 (centres undefined)	Pf growth 96h inconclusive, Pf growth 48h inconclusive
Cc1cc(C)cc(NC(=O)C(=O)NCC2CCCO2)c1 (centres undefined)	none
CCCc1[nH]n(-c2nc3ccccc3s2)c(=O)c1C=NCCCN(CC)CC	none
CCOC(=O)c1c(NC(=O)Cc2ccccc2)sc2c1CCN(CC)C2	Pf growth 96h inconclusive, Pf growth 48h inconclusive
CC1=C(C(=O)N2CCCCC2)C2(CCC(C)CC2)OC1=O (centres undefined)	Pf growth 96h inconclusive
Cc1ccccc1NS(=O)(=O)c1ccc(OCC(=O)N2CCN(C)CC2)cc1	none
O=C1NCCN1CCNS(=O)(=O)c1ccc(F)c(Cl)c1	none
CCN(CC)S(=O)(=O)c1ccc2oc(SCC(=O)Nc3cc(C)on3)nc2c1	Pf growth 96h 2.1µM, Pf growth 48h inconclusive
